Calls of active or inactive are those of the source. Rule for the calls: active = hit-call score of the fitted dose curve at least 0.9, where 1 is the maximum; inactive = score below 0.9.
Columns and labels:
[1] = target: Bile acid receptor (Homo sapiens) (UniProt Q96RI1); assay: ATG_IR1_CIS: Attagene CIS-FACTORIAL HepG2 Assay for human Nuclear Receptor Subfamily 1 Group H Member 4 (NR1H4), IR1 submotif (AID 2282946); conditions: IR1 reporter transcription, actives raise or lower the signal
Method in brief: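 Readout: reporter transcript levels by RT-PCR with fluorescent capillary electrophoresis, from HepG2 cells transiently transfected with multiplexed cis-regulated reporters and dosed 24 h. Gain- or loss-of-signal fitted versus DMSO negative control.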

[2] = ATG_GRE_CIS: Attagene CIS-FACTORIAL HepG2 Assay for human Glucocorticoid Response Elements (GRE) (AID 2282947); conditions: HepG2 GRE cis-reporter, Attagene multiplex mRNA; actives raise or lower the signal
Method in brief: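 Cells (HepG2) bearing transfected cis-promoter reporter transcription units were treated with chemical for 24 hours. Reporter mRNA was measured via RT-PCR with capillary electrophoresis, and activity was fitted in both directions relative to DMSO.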

[3] = ATG_ISRE_CIS: Attagene CIS-FACTORIAL HepG2 Assay for human Interferon Regulatory Factor 1 (IRF1) binding to an Interferon-Stimulated Response Element (ISRE) (AID 2282948); conditions: HepG2 ISRE cis-reporter (Attagene), mRNA transcription readout; actives raise or lower the signal
Method in brief: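 Multiplexed mRNA reporter readout in human liver HepG2 cells: cis-element-driven reporters transfected, compound added for 24 h, transcripts amplified, fluorescently labelled and sized by capillary electrophoresis; curve fitting bidirectional against DMSO.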

[4] = ATG_M_32_CIS: Attagene CIS-FACTORIAL HepG2 Assay for M32 Transcription Factor (Internal Marker) (AID 2282949); conditions: HepG2 Attagene cis-factorial M32 reporter, mRNA; actives raise or lower the signal;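 note: background control marker of the multiplexed CIS panel rather than a real target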
Method in brief: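 HepG2 transfectants (cis-regulated reporter transcription units) dosed 24 h. Reporter mRNA by RT-PCR plus CE, analysed as gain or loss relative to DMSO.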

[5] = ATG_M_06_CIS: Attagene CIS-FACTORIAL HepG2 Assay for M06 Transcription Factor (Internal Marker) (AID 2282950); conditions: HepG2 Attagene CIS-FACTORIAL M06 internal marker reporter; actives raise or lower the signal
Method in brief: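 Fluorescence-labelled RT-PCR products from cis-promoter reporter units, cut with HpaI and resolved by capillary electrophoresis, give the signal. Cells are human HepG2, dosed for 24 h. Serves as background control, fitted relative to DMSO.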

[6] = target: Hypoxia-inducible factor 1-alpha (Homo sapiens) (UniProt Q16665); assay: ATG_HIF1a_CIS: Attagene CIS-FACTORIAL HepG2 Assay for human Hypoxia Inducible Factor 1 (HIF1A) (AID 2282951); conditions: HepG2 Attagene cis-factorial HIF1a reporter transcription; actives raise or lower the signal
Sequence of Hypoxia-inducible factor 1-alpha (Homo sapiens) (Q16665 whole entry, looked up): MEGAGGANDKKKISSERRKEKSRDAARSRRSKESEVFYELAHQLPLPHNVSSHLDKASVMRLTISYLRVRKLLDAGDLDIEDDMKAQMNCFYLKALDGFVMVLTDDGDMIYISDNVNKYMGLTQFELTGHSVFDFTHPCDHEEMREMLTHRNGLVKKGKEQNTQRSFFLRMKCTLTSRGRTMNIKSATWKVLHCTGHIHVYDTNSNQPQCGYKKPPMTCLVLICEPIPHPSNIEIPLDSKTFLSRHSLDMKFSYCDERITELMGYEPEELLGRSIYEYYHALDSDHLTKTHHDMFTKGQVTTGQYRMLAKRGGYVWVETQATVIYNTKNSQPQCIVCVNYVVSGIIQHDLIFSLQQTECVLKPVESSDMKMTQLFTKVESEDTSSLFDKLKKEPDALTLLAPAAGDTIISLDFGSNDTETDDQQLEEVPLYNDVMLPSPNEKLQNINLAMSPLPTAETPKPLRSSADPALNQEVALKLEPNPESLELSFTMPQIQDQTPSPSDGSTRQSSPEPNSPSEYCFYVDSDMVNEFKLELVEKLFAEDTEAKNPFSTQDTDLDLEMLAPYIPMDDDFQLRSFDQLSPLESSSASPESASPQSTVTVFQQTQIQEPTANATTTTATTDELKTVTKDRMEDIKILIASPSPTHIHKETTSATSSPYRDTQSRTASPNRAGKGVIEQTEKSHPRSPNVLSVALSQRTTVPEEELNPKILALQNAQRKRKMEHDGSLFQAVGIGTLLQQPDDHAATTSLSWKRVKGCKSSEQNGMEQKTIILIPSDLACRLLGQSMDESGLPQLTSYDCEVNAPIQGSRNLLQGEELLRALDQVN
Method in brief: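 RT-PCR/capillary electrophoresis fluorescence readout of reporter transcripts from endogenous-TF-driven cis elements in transfected HepG2 cells, 24 h exposure; activity fitted in both directions against DMSO controls.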

[7] = target: Hepatocyte nuclear factor 6 (Homo sapiens) (UniProt Q9UBC0); assay: ATG_HNF6_CIS: Attagene CIS-FACTORIAL HepG2 Assay for human Hepatocyte Nuclear Factor 6 (HNF6) (AID 2282952); conditions: HepG2 Attagene cis-factorial HNF6 reporter transcription; actives raise or lower the signal
Sequence of Hepatocyte nuclear factor 6 (Homo sapiens) (Q9UBC0 whole entry, looked up, the tested form may be a part): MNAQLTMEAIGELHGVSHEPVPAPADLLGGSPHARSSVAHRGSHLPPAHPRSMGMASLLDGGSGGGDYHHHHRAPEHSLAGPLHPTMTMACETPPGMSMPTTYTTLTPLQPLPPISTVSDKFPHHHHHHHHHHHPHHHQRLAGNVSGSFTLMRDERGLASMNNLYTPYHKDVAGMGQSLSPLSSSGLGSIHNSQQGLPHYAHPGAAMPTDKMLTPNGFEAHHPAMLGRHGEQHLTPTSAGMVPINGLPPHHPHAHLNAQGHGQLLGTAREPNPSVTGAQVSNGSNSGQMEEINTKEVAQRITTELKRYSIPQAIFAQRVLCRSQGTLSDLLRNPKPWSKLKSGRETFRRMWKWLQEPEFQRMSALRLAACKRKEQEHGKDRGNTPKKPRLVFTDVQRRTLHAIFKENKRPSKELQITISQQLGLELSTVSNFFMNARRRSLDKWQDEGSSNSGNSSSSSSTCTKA
Method in brief: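 Twenty-four-hour chemical treatment of reporter-transfected HepG2 cells precedes RNA isolation, DNase-treated reverse transcription and PCR of reporter sequences. Labelled fragments are sized by capillary electrophoresis and fitted bidirectionally versus DMSO.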

[8] = target: Heat shock factor protein 1 (Homo sapiens) (UniProt Q00613); assay: ATG_HSE_CIS: Attagene CIS-FACTORIAL HepG2 Assay for human Heat Shock Transcription Factor 1 (HSE) (AID 2282953); conditions: HepG2 HSE cis-reporter, Attagene RNA transcription; actives raise or lower the signal
Sequence of Heat shock factor protein 1 (Homo sapiens) (Q00613 whole entry, looked up): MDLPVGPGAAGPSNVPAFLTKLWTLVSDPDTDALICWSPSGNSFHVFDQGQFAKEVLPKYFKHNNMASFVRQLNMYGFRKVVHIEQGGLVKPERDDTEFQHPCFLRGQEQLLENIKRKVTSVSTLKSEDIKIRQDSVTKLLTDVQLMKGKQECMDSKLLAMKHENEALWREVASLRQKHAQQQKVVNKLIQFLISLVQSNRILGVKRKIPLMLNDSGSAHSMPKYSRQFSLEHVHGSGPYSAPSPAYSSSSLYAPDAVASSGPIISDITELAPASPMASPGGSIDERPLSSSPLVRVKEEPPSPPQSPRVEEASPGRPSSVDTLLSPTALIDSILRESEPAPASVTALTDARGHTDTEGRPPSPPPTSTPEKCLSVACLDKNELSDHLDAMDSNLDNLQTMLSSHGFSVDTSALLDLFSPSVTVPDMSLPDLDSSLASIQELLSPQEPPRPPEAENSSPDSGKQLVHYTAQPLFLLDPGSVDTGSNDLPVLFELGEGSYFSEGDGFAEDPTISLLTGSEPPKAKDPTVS
Method in brief: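 After a 24 h incubation with test chemical, transfected HepG2 cells were harvested for RNA; reporter transcripts were measured by RT-PCR and capillary electrophoresis. Values reflect gain or loss of signal relative to DMSO.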

[9] = ATG_MRE_CIS: Attagene CIS-FACTORIAL HepG2 Assay for human Metal Responsive Element (MRE) (AID 2282954); conditions: HepG2 MRE cis-reporter transcription, Attagene multiplex; actives raise or lower the signal
Method in brief: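 Cells were transfected with cis-promoter reporter transcription units, then dosed for 24 h. RNA was reverse-transcribed, amplified, fluorescently labelled and resolved by capillary electrophoresis, and activity was fitted in both directions relative to DMSO.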

[10] = ATG_PBREM_CIS: Attagene CIS-FACTORIAL HepG2 Assay for human Phenobarbital-responsive Enhancer Module (PBREM) (AID 2282955); conditions: HepG2 PBREM cis-reporter, Attagene multiplexed transcription; actives raise or lower the signal
Method in brief: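 Reporter mRNA read by RT-PCR, 6-FAM primer extension, HpaI digestion and capillary electrophoresis. Transfected HepG2 cells, 24 h compound exposure. Gain or loss of signal fitted bidirectionally relative to DMSO baseline.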

Measured: AC50

Sequence of Bile acid receptor (Homo sapiens) (Q96RI1 whole entry, looked up): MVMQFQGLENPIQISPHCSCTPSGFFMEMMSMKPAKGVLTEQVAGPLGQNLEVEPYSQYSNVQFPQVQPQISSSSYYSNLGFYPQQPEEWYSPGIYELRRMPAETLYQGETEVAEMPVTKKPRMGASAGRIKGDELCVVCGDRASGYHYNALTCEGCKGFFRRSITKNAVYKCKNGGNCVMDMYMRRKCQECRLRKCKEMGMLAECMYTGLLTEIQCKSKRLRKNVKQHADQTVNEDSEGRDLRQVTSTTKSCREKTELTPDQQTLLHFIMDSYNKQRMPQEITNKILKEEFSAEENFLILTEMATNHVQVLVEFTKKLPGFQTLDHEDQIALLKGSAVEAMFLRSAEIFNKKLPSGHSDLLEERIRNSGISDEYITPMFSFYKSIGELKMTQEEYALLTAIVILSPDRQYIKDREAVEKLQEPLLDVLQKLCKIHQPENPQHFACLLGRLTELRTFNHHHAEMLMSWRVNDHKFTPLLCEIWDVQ

C=CC=CC=CCCCCC
active: [1] 40.4 µM
not listed: [10]
inactive: all other assays above

COC(=O)c1ccccc1OC
not listed: [10]
inactive: all other assays above

NC(=O)NNC(N)=O
not listed: [10]
inactive: all other assays above

c1ccc2c(c1)ccc1cc3c(ccc4ccccc43)cc12
active: [6] 0.364 µM
not listed: [10]
inactive: all other assays above

CCOC(=O)c1ccccc1C(=C1C=C(Br)C(=O)C(Br)=C1)c1cc(Br)c(O)c(Br)c1
inactive: [2] | [4] | [5] | [7]
active: [1] 62.5 µM | [3] 28.8 µM | [6] 35.8 µM | [8] 20.6 µM | [9] 26.2 µM

O=C(c1ccc(O)cc1)c1ccc(O)cc1O
inactive: all assays above

C1CN(SSN2CCOCC2)CCO1
active: [8] 44.4 µM
not listed: [10]
inactive: all other assays above

CC=C1CC2C=CC1C2 (stereo unspecified)
active: [9] 87.6 µM
inactive: all other assays above

O=S(=O)(O)c1cc(S(=O)(=O)O)c2ccc3c(S(=O)(=O)O)cc(S(=O)(=O)O)c4ccc1c2c43
not listed: [10]
inactive: all other assays above

C[Si](C)(C)O[Si](O)(O)O
not listed: [10]
inactive: all other assays above

CCCCCC/C=C\CCCCCCCC(=O)O
inactive: all assays above

CCN(CCC#N)c1ccc(N=Nc2c(Cl)cc([N+](=O)[O-])cc2Cl)cc1
active: [6] 43.3 µM
inactive: all other assays above

CC(C)(C)c1ccc(OC(=O)c2ccccc2O)cc1
inactive: all assays above

C=C(C)C(=O)OCCO
inactive: all assays above

O=C1Nc2ccccc2C1(c1ccc(O)cc1)c1ccc(O)cc1
active: [1] 148 µM | [3] 84.2 µM | [6] 57.2 µM | [8] 163 µM | [9] 70.4 µM
inactive: [2] | [4] | [5] | [7]

COC(F)(F)C(F)(C(F)(F)F)C(F)(F)F
inactive: all assays above

CCCCCCCCCCCCCCCC[N+](C)(C)CC
active: [3] 9.27 µM | [9] 8.94 µM
not listed: [10]
inactive: all other assays above

CCCCCCCCCCCCCCCC[n+]1ccccc1
active: [3] 9.02 µM
not listed: [10]
inactive: all other assays above

O=C1c2cccc(O)c2C(=O)c2c(O)cc(CO)cc21
active: [6] 24 µM
inactive: all other assays above

CCCCCCCC[N+](C)(CCCCCCCC)CCCCCCCC
active: [6] 0.000753 µM | [9] 2.15 µM
inactive: all other assays above

O=C1C=CC(=O)O1
not listed: [10]
inactive: all other assays above

CC(C)c1ccc2c(C(C)C)cc(C(C)C)c(S(=O)(=O)O)c2c1
active: [9] 21.1 µM
not listed: [10]
inactive: all other assays above

CCCCCCOC(=O)C(C)CC (stereo unspecified)
inactive: all assays above

OCCCS
inactive: all assays above

NC(=O)c1ccccc1O
not listed: [10]
inactive: all other assays above

c1ccc(CCCc2ccncc2)cc1
active: [8] 144 µM
not listed: [10]
inactive: all other assays above

CCc1c(C(=O)O)c(=O)cnn1-c1ccc(Cl)cc1
not listed: [10]
inactive: all other assays above

CC(C)=CC1CC(C)CCO1 (stereo unspecified)
not listed: [10]
inactive: all other assays above

O=c1cc[nH]c(=S)[nH]1
inactive: all assays above

Clc1nc2ccccc2s1
not listed: [10]
inactive: all other assays above

CC(C)=CCC/C(C)=C\C#N
inactive: all assays above

CC(C)(C)c1n[nH]c(=O)n(N)c1=O
not listed: [10]
inactive: all other assays above

Cc1cc(O)c(Cl)c(C)c1Cl
inactive: all assays above

Nc1ccc(Cl)cc1Cl
not listed: [10]
inactive: all other assays above

CC(C)(c1cc(Br)c(OCCO)c(Br)c1)c1cc(Br)c(OCCO)c(Br)c1
active: [1] 7.14 µM | [2] 44.2 µM | [3] 7 µM | [4] 22.9 µM | [6] 6.89 µM | [7] 42.2 µM | [8] 21.5 µM | [9] 18.4 µM
inactive: [5] | [10]

OCCN(CCO)c1ccccc1
not listed: [10]
inactive: all other assays above

NNC(=O)c1cccc(C(=O)NN)c1
inactive: all assays above

O=[N+]([O-])c1ccc(CO)cc1
not listed: [10]
inactive: all other assays above

Cc1ccc2oc(=O)ccc2c1
inactive: all assays above

COC(=O)/C=C/C(C)=C\C=C\C(C)=C\C=C\C=C(C)\C=C\C=C(C)\C=C\C(=O)O
inactive: all assays above

Oc1ccc(Cl)cc1Cc1cc(Cl)ccc1O
active: [1] 11.1 µM | [9] 11.1 µM
not listed: [6]
inactive: all other assays above

CCOC(F)(F)C(F)(F)C(F)(F)C(F)(F)F
inactive: all assays above

C=C(C)CCO
not listed: [5] | [10]
inactive: all other assays above

O=CC1CC1
inactive: all assays above

CC(=O)c1ccc[nH]1
not listed: [5] | [10]
inactive: all other assays above

O=C1CC2CC1C1CCCC21 (stereo unspecified)
not listed: [7]
inactive: all other assays above

CO[Si](CCC1CCC2OC2C1)(OC)OC (stereo unspecified)
not listed: [6]
inactive: all other assays above

Reference: PubChem BioAssay (EPA / NIEHS)
